Bcl-2 Bim block = inhibitors of Bim-Bcl-2 interaction, human | P10415 | Bead-based flow cytometry, Bim peptide-Bcl-2 binding | inhibition, % at 10 µM | actives 0.06% (n = 190,000); in the data active means inhibition above about 40%
Bim-Bcl-W = human Bim-Bcl-W interaction inhibition; inhibition, % at 10 µM; actives 0.02% (n = 190,000); bead-based flow cytometry, Bim peptide-Bcl-W binding;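 further: higher means less fluorescent Bim peptide bound to Bcl-W beads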
Target sequence (Q92843 whole entry, looked up): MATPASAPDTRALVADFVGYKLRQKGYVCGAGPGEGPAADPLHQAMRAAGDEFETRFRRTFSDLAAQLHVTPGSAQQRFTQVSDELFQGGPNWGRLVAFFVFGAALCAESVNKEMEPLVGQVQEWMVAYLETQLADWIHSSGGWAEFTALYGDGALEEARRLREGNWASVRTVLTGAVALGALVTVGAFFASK
Bim-Bcl-B = human Bim-Bcl-B interaction inhibition; actives 0.073% (n = 190,000); inhibition, % at 10 µM; bead-based flow cytometry, Bim peptide-Bcl-B binding
Bcl-XL Bim block = disrupts Bim peptide binding to human Bcl-XL. Q07817. bead flow cytometry, fluorescence. inhibition, % at 10 µM. actives 0.04% (n = 190,000). AID 1007
Bfl-1 Bim block = disrupts Bim binding to human Bfl-1 | Q16548 | Bead-based flow cytometry, Bim-Bfl-1 binding inhibition | inhibition, % at 10 µM | actives 0.12% (n = 190,000)
Bim-Bcl-XL DR = Bim-Bcl-XL interaction regulation, dose confirmation; shares compounds with Bfl-1 Bim block; bead-based flow cytometry, Bim-Bcl-XL binding; inhibition of binding at 100 µM; 40 tested, under 10 active; AID 2084; call rule not given here
A number is an active result; i = inactive; nt = not tested or not shown. The list is not random: actives were taken first. Their share in the collection is about 0.2%. Unless noted, no stated cut-off is given here; in the data, active means inhibition above about 40%.

SMILES	Bcl-2 Bim block	Bim-Bcl-W	Bim-Bcl-B	Bcl-XL Bim block	Bfl-1 Bim block	Bim-Bcl-XL DR
O=C(NC1CCCC1)c1ccc2nc(-c3ccco3)c(-c3ccco3)nc2c1	i	i	i	i	i	nt
S=c1[nH]cc(-c2ccccc2)n1-c1ccccc1	i	i	i	i	i	i
O=c1c2c(n3nnnc3n1Cc1ccccc1)-c1ccccc1CC21CCCC1	i	i	69	i	i	i
Brc1ccc(C2=Nc3cccc4cccc(c34)N2)o1	i	i	i	i	i	nt
CCOC(=O)C1(CCCCCCOc2ccc(Cl)cc2)CO1 (stereo not given)	i	i	i	i	i	nt
Cc1ccc(-c2cc(-c3ccc(F)cc3)c(C#N)c(N)n2)o1	i	i	i	i	i	i
Cc1ccc(C=NNC(=O)CSc2nnc(-c3ccc(Cl)cc3)n2-c2ccccc2)o1	nt	nt	nt	nt	nt	i
COc1ccccc1NC1=C(NC(C)=O)C(=O)c2ccccc2C1=O	i	i	i	i	42	i
CN(CCO)c1cc(Sc2nc3ccccc3s2)c2nonc2c1[N+](=O)[O-]	i	i	i	i	50	i
Cc1cc(-c2cc(-c3ccc(Cl)cc3)nc(N)c2C#N)co1	i	i	i	i	40	i
O=C1NC(=O)C(=C2CCCCCC2)S1	i	i	i	i	i	nt
CC(=O)Nc1ccc(N2C(=O)CSC2c2c(F)cccc2Cl)cc1 (stereo not given)	i	i	i	i	i	nt
CCCCCCCC(=O)NNC(=O)CCC(=O)O	i	i	i	i	i	nt
Cc1ccc(-c2cc(-c3ccc(C)o3)nc(N)c2C#N)cc1	85	i	nt	i	nt	i
